VDR inhibitor = blocks the human vitamin D receptor; P11473; VDR-SRC2-3 peptide fluorescence polarization, 2 h; Potency, µM, without a hit: max response, negative = inhibition, actives largely listed as inhibitors; actives 0.93% (n = 400,000); AID 504847; also: % is scaled to controls: 0 for no effect and ±100 for the full control effect
Target sequence (P11473 whole entry, looked up): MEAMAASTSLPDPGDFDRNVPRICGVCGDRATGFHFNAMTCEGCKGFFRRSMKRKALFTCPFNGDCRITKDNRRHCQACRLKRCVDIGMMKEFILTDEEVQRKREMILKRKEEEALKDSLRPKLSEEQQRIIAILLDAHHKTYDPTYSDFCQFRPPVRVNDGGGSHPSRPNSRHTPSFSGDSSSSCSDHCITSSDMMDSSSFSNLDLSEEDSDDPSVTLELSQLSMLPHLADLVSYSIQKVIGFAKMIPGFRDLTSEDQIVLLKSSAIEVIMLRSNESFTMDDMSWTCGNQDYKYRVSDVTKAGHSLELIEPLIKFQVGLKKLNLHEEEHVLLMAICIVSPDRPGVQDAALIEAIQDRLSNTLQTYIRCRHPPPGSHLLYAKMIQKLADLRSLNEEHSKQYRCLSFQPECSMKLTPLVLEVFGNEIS
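Signal is fluorescence polarization, reporting how far test compounds block the interaction of VDR with the SRC2-3 coregulator peptide after a 2 h room-temperature incubation.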
G9a inh = blocks human histone lysine methyltransferase G9a | G9a H3K9 monomethylation, AlphaScreen, 2 h | Potency, µM (titrated, usually from 102 µM), for inactives: at the highest dose activity, negative = inhibition, most hits filed as inhibitors | actives 8.8% (n = 350,000) | AID 504332; also: % is scaled to controls: 0 for no effect and ±100 for the full control effect; nearly all actives have a fitted effect of over 75% in size
Target sequence (Q96KQ7 913-1193 limits assumed): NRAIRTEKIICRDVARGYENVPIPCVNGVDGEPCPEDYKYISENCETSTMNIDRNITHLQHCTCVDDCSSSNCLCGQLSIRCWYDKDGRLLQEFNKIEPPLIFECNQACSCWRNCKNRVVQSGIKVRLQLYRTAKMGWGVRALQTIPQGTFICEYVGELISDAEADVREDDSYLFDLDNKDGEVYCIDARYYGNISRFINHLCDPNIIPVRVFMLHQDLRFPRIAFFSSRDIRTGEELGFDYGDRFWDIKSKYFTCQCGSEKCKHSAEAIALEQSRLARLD
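Quantitative HTS format: methyltransferase activity on a biotin-tagged H3K9 peptide is measured by AlphaScreen, using a rabbit anti-monomethyl-H3K9 antibody with streptavidin donor and anti-IgG acceptor beads. Final levels are 20 nM enzyme, 500 nM peptide, 20 uM SAM; 2 h RT.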
Sfp PPTase inh = Sfp phosphopantetheinyl transferase inhibition | Q9F4F7 | Biochemical Sfp PPTase activity, qHTS | Potency, µM, inactives show largest response in the series, negative = inhibition, most hits filed as inhibitors | actives 3.5% (n = 310,000) | AID 1490;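 also: the enzyme is Sfp with the accession as filed and its product quenches rhodamine fluorescence; 0% = enzyme reaction without inhibitor and -100% = no enzyme wells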
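With Hepes-Na pH 7.6 buffer containing 10 mM MgCl2, Sfp (15 nM) modified BHQ-2-YbbR (12.5 uM) using rhodamine-CoA (5 uM). Two reads 30 minutes apart at 525/598 nm yielded each well's rate.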
ALOX12 inh = blocks human arachidonate 12S-lipoxygenase. AID 1671190. purified 12hLO, xylenol orange hydroperoxide absorbance. actives 1.1% (n = 580,000). Potency, µM (top dose mostly 108 µM), inactives show at the top dose activity change, negative = inhibition, actives largely listed as inhibitors; also: % is scaled to controls: 0 for no effect and ±100 for the full control effect
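Hydroperoxide product was detected by ferrous iron/xylenol orange as the 573 to 405 nm absorbance ratio. Arachidonic acid at 40 uM (final) was turned over for 30 min at room temperature by 150 nM human 12hLO, pH 7.0 Hepes buffer, after 15 min compound preincubation.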
Glioma ERSR ind = ER stress response induction in glioma; U87-MG GRP78 promoter luciferase reporter, 16 h; AID 602332; actives 0.02% (n = 420,000); Potency, µM, for inactives: at the top dose activation, usual class: activators; also: series mostly up to about 76 µM; % of control where 0% means no effect; nearly all actives have a fitted effect of over 35% in size
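Stably transfected U87-MG human glioma cells carrying a GRP78-based luminescent sensor were seeded at 1000 cells/well, pin-dosed with compounds and incubated 16 h. Luciferase reagent was then added, and end-point luminescence was read after 10 min at room temperature.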
* = called active by the depositor; ? = inconclusive; . = no result given; ! = not active in a repeat; [ ] = another dose, or the depositor's remark. This excerpt belongs to a sample that is enriched for hits. Calls follow the shape of the dose curve; as a rule, active = well fitted curve in the direction sought with a large enough effect; inconclusive = small, poorly fitted or top-dose-only effect, or another doubt; inactive = no such curve, though single readings can be large; an effect the other way counts as inactive or inconclusive. Potency is read from the fitted curve at half-maximal effect.

SMILES | VDR inhibitor | G9a inh | Sfp PPTase inh | ALOX12 inh | Glioma ERSR ind
CCOC(=O)c1cnn(-c2cc(C)nc3c(-c4ccc(F)cc4)c(CC)nn23)c1N | . | . | . | -26% | .
CCOc1cc2ccccc2cc1C(=O)N1CCN(CC(=O)Nc2ccccc2Cl)CC1 | . | . | . | -16% | .
O=C(CSc1nc(-c2ccccc2)ns1)NCC1CCCO1 (configuration not stated) | -28% | 22µM* | 35µM* | -27% | 1%
CS(=O)(=O)c1ccc(C(=O)COC(=O)COc2ccc3ccccc3c2)cc1 | . | . | . | -21% | .
CN(C)c1ccc(/C=N/NC(=O)c2sccc2-n2cccc2)cc1 | 7% | 28µM* | -5% | 0% | 5%
CC(=O)Nc1ccc(NC(=O)CSc2ccc(-c3ccco3)nn2)cc1 | ? | 28µM* | 45µM* | -4% | -2%
COc1ccc(C2CC(c3ccccc3)=NN2c2ccc(N)cc2)cc1 (configuration not stated) | -9% | 45µM* | -11% | ? | 0%
C[C@H](NC(N)=O)C(=O)Nc1ccc(N2CCOCC2)c(S(=O)(=O)Nc2ccc(Cl)cc2)c1 | ? | 1µM* | . | ? | -4%
Cc1oc2cc(OCC(=O)NCc3cccs3)ccc2c(=O)c1Oc1ccccc1 | . | . | . | 0% | .
O=C(Cc1ccccc1)c1ccc2c(c1)OCCO2 | -11% | 83% | 22% | 0% | 12%
Cc1ccc(S(=O)(=O)c2c(C)cc(C)nc2Cl)c(C)c1 | -3% | -14%[59 µM] | 6% | 0% | -3%
COc1ccc(N2CCN(C(=O)CCCSc3nc4ccccc4[nH]3)CC2)cc1 | -8% | 45µM* | 2% | ? | -2%
COC(=O)C1=C(C)Nc2[nH]c(=S)[nH]c(=O)c2C1c1ccc(OC)cc1 (configuration not stated) | -3% | 8.9µM* | 40µM* | 25µM* | -4%
CCCNC(=O)c1ccc2nc(-c3ccc(C)cc3)cc(OC)c2c1 | . | . | . | 4% | .
C[N+](C)(C)C/C=C1/COCO1 | -10% | 50µM* | -8% | 11µM*! | -5%
CCC1CCCCN1C(=S)NC(=O)c1ccc(F)c(S(=O)(=O)N2CCOCC2)c1 (configuration not stated) | -25% | 45µM* | -16% | 236% | 3%
COC(=O)c1scc(S(=O)(=O)C(C)C)c1N/N=C(\C#N)C(=O)c1ccc(Cl)cc1 | -17% | 50µM* | -8% | -25% | -1%
CCc1ccc(-c2csc(NC(=O)c3nn(C)c(=O)c4ccccc34)n2)cc1 | . | . | . | 3% | .
Cc1ccc(S(=O)(=O)N2CCN(C(=O)CSc3nc4ccccc4c(=O)[nH]3)CC2)cc1 | -7% | -28%[12.7 µM] | 9% | 0% | 0%
Cn1nnc(NC(=S)NC(=O)c2ccc3ccccc3c2)n1 | . | . | . | 11µM* | 4%
CCCc1cc(-c2n[nH]c(=S)n2CC)cs1 | -11% | ? | 0% | ? | -4%
c1cc2nc(C34CC5CC(CC(C5)C3)C4)[nH]c2cn1 | 12% | 14µM* | -25% | -25% | -4%
CCOCc1nnc(NC(=O)c2cc(C(=O)OC)cc([N+](=O)[O-])c2)s1 | -5% | 50µM* | 5% | 1% | -3%
CCCC1=NN2C(=N)/C(=C\c3cc(C)n(Cc4ccccc4)c3C)C(=O)N=C2S1 | -1% | 5% | -18% | -2% | -3%
Cc1ccc(/C=C/C(=O)N/N=C/c2ccccc2)cc1 | . | . | . | -6% | .
SMILES | VDR inhibitor | G9a inh | Sfp PPTase inh | ALOX12 inh | Glioma ERSR ind
COc1ccc(N2C(=O)CCS2(=O)=O)cc1S(=O)(=O)N1CCCCC1 | . | . | . | 7% | .
Cc1cc(C)n(CCc2nc(-c3ccc(C)o3)cs2)n1 | ? | ? | 8.9µM* | ? | -2%
COCCn1c(COc2ccccc2-c2ccccc2)nnc1SC(F)F | . | . | . | 8% | .
CCc1ccc2oc(-c3ccc(NC(=O)c4ccc([N+](=O)[O-])o4)cc3)nc2c1 | . | . | . | -10% | .
CC(C)=CCC/C(C)=C/CC/C(C)=C/CC/C(C)=C/C(=O)O | ? | . | 4% | . | -1%
CC(C)C1=C(O)C2(CC2c2ccc(-c3ccccc3)cc2)C(C)CC1 (configuration not stated) | . | . | . | 8% | .
O=C1C2CCCCC2C(=O)N1c1ccc(NC2CCN(Cc3ccccc3)CC2)c([N+](=O)[O-])c1 (configuration not stated) | 1% | ? | -9% | -2% | -5%
CCn1ncc(NC(=S)Nc2ccc(OC)c(OC)c2)c1C(N)=O | 0% | 45µM* | 32µM* | ? | -1%
COc1ccc(NC(=O)Cc2c[nH]c3ncc(-c4cnn(C)c4)cc23)cn1 | . | . | . | -3%[176 µM] | .
Cc1ccc(C)c(-n2sc3ccc(F)cc3c2=O)c1 | 20µM* | -1%[0.501 µM] | . | 1.6µM* | -11%
Cc1cc(Cl)ccc1OCC(=O)N(Cc1ccc(N(C)C)cc1)CC1CCCO1 (configuration not stated) | 1% | 18µM* | . | 0% | -2%
COc1ccc(N2CCN(C(=O)C(=O)c3c[nH]c4ccccc34)CC2)cc1 | 4% | 45µM* | 18% | ? | -4%
Cc1cccc(-n2c(-c3ccoc3C)n[nH]c2=S)c1 | -4% | 6.3µM* | ? | ? | -1%
OC(COCc1ccco1)CN1CCN(C(c2ccccc2)c2ccccc2)CC1 (configuration not stated) | -6% | -159% | -20% | ? | -3%
COc1cccc(C(=O)N2CCN(Cc3ccccn3)CC2)c1 | -12% | 45µM* | 45µM* | ? | -1%
CC(=O)c1ccc(N2CCN(C(=O)C3(S(=O)(=O)c4ccc(Cl)cc4)CC3)CC2)cc1 | 7% | -25%[59 µM] | 14% | -8% | -2%
COc1cccc(S(=O)(=O)N2CCCN(C)c3ccccc32)c1 | . | . | . | 22µM* | .
Cc1ccc(Nc2nnc(SCC(=O)NC(C)(C)C)s2)cc1C | . | . | . | -7% | .
Cc1ccc(/C=C2/NC(=O)N(c3ccccc3)C2=O)o1 | ? | 36%[0.501 µM] | 25µM* | -18% | 6%
CCOC(=O)c1c(-c2ccccc2)csc1NC(=O)c1nn(CC)cc1Br | -10% | ? | -23% | -1% | -2%
CC(=O)c1cccc(N=Nc2c(C)[nH]c3ccccc23)c1 | 10% | 10µM* | -3% | 0% | 3%
Cc1cccc(OCC(O)CN2CCCN(c3ccc(C(F)(F)F)cn3)CC2)c1 (configuration not stated) | . | . | . | 13µM* | .
CCn1ncc(NC(=S)Nc2ccc3c(c2)OCO3)c1C(N)=O | 4% | 20µM* | 56µM* | -17% | 2%
CCCOC(=S)N/C(=N\S(=O)(=O)c1ccccc1)c1ccccc1 | -14% | 10µM* | 16µM* | 35µM* | 0%
CC(=O)c1ccc2noc(-c3ccccc3)c2c1 | ? | . | -12% | ? | 1%
Cc1ccc(NC(=O)CCNC(=O)c2ccc(Br)cc2)cc1S(=O)(=O)N1CCCCCC1 | -3% | 50µM* | . | -8% | -5%
COc1cccc(CN2CCOC3CCN(CCCc4ccccc4)CC3C2=O)c1 (configuration not stated) | . | . | . | -2%[176 µM] | .
CN(C)c1nc(C(F)(F)F)cc(=O)[nH]1 | 6% | 8% | 13% | 1% | -1%
CCOc1ccc(C(=O)OCc2ncc(-c3ccccc3)o2)cc1 | . | . | . | 37% | .
Cc1ccsc1C(=O)N1C[C@@H](Oc2cccnc2)C[C@@H]1C(=O)N1CCOCC1 | . | . | . | 31% | .

Compound activity from PubChem BioAssay.
